# Source: PubChem BioAssay AID2517 (National Center for Advancing Translational Sciences (NCATS), 2010)
# Several values for one entry are separate records, joined by “and”; a condition that tells them apart may be missing. Equal entries are not always repeated. The whole screen tested about 350,000 compounds, of which about 1,200 (0.34%) were called active. Not shown: some 3% with an inconclusive outcome. The call rests on the fitted dose curve; in most records, active means well fitted inhibition curve with a large enough effect; inconclusive means small, poorly fitted or top-dose-only effect; inactive means no such curve, though single readings can be large or run the other way. Many of the other results were omitted from the sample, so actives are more common in it than they were. Some compounds were tested as several samples or in several runs, with calls that do not always agree. Positions of bridges follow the written chain, without caps; N, C: chain ends. Non-standard residues stand in square brackets, D forms with d. Residues, ends and D or L forms follow the SMILES beside them. *: point of attachment. X1 = CC[C@H](C)CCCCC(=O)*; Dab = NCC[C@H](N)C(=O)O
# Molecular target: DNA repair nuclease/redox regulator APEX1 (Homo sapiens) (UniProt P27695)
# Sequence (P27695 whole entry, looked up): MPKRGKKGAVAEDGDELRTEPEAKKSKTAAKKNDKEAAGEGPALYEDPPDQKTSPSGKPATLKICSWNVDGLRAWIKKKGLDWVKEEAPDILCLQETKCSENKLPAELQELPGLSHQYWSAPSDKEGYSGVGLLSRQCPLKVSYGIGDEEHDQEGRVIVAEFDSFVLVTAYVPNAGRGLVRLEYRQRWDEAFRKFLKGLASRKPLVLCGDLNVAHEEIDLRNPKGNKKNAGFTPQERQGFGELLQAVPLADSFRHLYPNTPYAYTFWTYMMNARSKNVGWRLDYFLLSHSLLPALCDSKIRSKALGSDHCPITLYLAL
# Assay: qHTS Assay for Inhibitors of the Human Apurinic/apyrimidinic Endonuclease 1 (APE1); further: nearly all actives have a fitted effect of over 55% in size;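 on activity change, negative = inhibition: plate controls were vehicle for no effect and reference inhibitor for full effect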
# Details: recombinant APE1, TAMRA/BHQ-2 abasic DNA cleavage fluorescence; activity change, negative = inhibition: at 65.8 µM (top of the series)
# In short: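 Kinetic fluorescence read (525 ex/598 em nm, three reads 60 s apart) of AP-site incision; signal = third minus first read. Enzyme 0.75 nM, dual-labelled THF duplex 50 nM, compound preincubation 15 min RT.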
# Potency means the concentration at half of the fitted maximal effect.
Compound,"activity change, negative = inhibition",Potency
CC(C)(C)OC(=O)C1=C(CO)CS[C@@H]2[C@H](NC(=O)Cc3ccccc3)C(=O)N12,-6.04% (inactive),–
Cc1ccccc1OCCC(=O)OCC(=O)NC(C)c1ccccc1 (stereo not given),0.618% (inactive),–
CCCCS(=O)(=O)N1C2=NC(C(=O)OC)=C(C(=O)OC)[C@@H]3N(Cc4ccccc4)c4ccccc4[C@]23C[C@H]1C(=O)OC,-4.13% [at 12.4 µM] (inactive),–
Cc1cc(C)c2c(=O)[nH]c(SCC(=O)Nc3ccc(Br)cc3)nc2n1,5.12% (inactive),–
CCCCc1nn(-c2ccccc2C(F)(F)F)c(=O)n1Cc1ccc(-c2ccccc2S(=O)(=O)NC(=O)c2sccc2C)cc1,-6.08% (inactive),–
N#Cc1c(-c2cccs2)nc(SCC(=O)c2ccc(Br)cc2)[nH]c1=O,–,39.8 µM (active)
CC(C)(C)OC(=O)C[C@@H]1C/C=C\C[C@H](CC(=O)N[C@@H](CO)Cc2ccccc2)C(=O)N[C@H](Cc2ccccc2)COC1=O,-4.67% (inactive),–
COC(=O)c1ccc(C(NC(=O)OCc2ccccc2)/C(C)=C/[C@@H](C)C(=O)NCc2cc(C)on2)cc1 (stereo not given in full),0.278% (inactive),–
COc1ccccc1CNc1ncnc2ccc(-c3c(C)noc3C)cc12,–,inactive
COc1ccc(Oc2ncc3nc(-c4ccc(F)cc4)c(=O)n(C)c3n2)cc1,3% (inactive),–
CO/N=C(\C(=O)N[C@@H]1C(=O)N2C(C(=O)O)=C(COC(C)=O)CS[C@H]12)c1csc(N)n1 (stereo in doubt),–,inactive and 10 µM (active) and 10.6 µM (active)
C/C(CCN1CCCCc2nc(C)c(C)cc21)=N\O[C@@H](C)c1cn([C@@H]2COC[C@@H]2O)nn1,11.9% [at 12.4 µM] (inactive),–
Clc1ccc(CSc2nnc3c(n2)[nH]c2ccccc23)cc1,-0.131% (inactive),–
C=C1C([C@@]2(C)C(OC(C)=O)CC(=O)O[C@@](C)(COC(C)=O)C2CC(=O)OC)C(OC=O)C(OC(=O)C(O)C(C)CC)[C@]2(C)C(c3ccoc3)CC(=O)C12O (stereo not given in full),-3.23% (inactive),–
CO[C@H]1COC(=O)[C@@H](OCc2ccccc2)/C=C\[C@H](C)[C@@H](OC)COC(=O)[C@H](OCc2ccccc2)/C=C\[C@@H]1C,33.1% [at 12.4 µM] (inactive),–
COc1cccc(/C=C2/SC(=S)N(CC(=O)NC3C=CS(=O)(=O)C3)C2=O)c1 (stereo not given),37.3% (inactive),–
C[C@@H]1O[C@@H](O[C@@H]2[C@@H](O)[C@H](OCCc3ccc(O)c(O)c3)O[C@H](CO[C@@H]3O[C@H](CO)[C@@H](O)[C@H](O)[C@H]3O)[C@H]2OC(=O)/C=C/c2ccc(O)c(O)c2)[C@H](O)[C@H](O)[C@H]1O,–,inactive
CC[C@H](C)CCCCC(=O)N[C@@H](CCN)C(=O)N[C@H](C(=O)N[C@@H](CCN)C(=O)N[C@H]1CCNC(=O)[C@@H]([C@H](C)O)NC(=O)[C@H](CCN)NC(=O)[C@H](CCN)NC(=O)[C@H](CC(C)C)NC(=O)[C@@H](CC(C)C)NC(=O)[C@H](CCN)NC1=O)[C@@H](C)O (X1-[Dab]T[Dab][Dab][Dab][dL]L[Dab][Dab][dT]; lactam 4-C),9.36% [at 21 µM] (inactive),–
O=C(NCc1ccccn1)c1ccc2nc(-c3ccco3)c(-c3ccco3)nc2c1,–,10 µM (active)
CCC[C@@H]1C[C@@]1(CCC)C(NC(=O)c1ccc(-c2ccccc2)cc1)c1cccc(Cl)c1 (stereo not given in full),-0.889% (inactive),–
